# This is part of a sample that, as a whole, favours compounds with a hit. Of some 83,000 tested, about 20% had one in any assay.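 Compound tested at a single concentration for 48 hours in 96-well plates; a percent growth value below 10 was scored as active.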 A number with no mark means an inactive call. Activity calls are given as the source filed them.
# What was measured:
# Assay in all cases: NCI-60 one-dose screen, 48 h (100 = growth as untreated, 0 = no growth, -100 = all killed)
# Conditions in all cases: 10 µM unless noted
# DU-145 prostate = system: DU-145 prostate
# K-562 leukemia = system: K-562 leukemia
# MALME-3M melanoma = system: MALME-3M melanoma
# RXF 393 renal = system: RXF 393 renal
# SF-268 CNS = system: SF-268 CNS
# SF-295 CNS = system: SF-295 CNS
# SF-539 CNS = system: SF-539 CNS
# UACC-257 melanoma = system: UACC-257 melanoma
# M14 melanoma = system: M14 melanoma
# MDA-MB-231 breast = system: MDA-MB-231 breast
Structure (SMILES),growth (DU-145 prostate),growth (K-562 leukemia),growth (MALME-3M melanoma),growth (RXF 393 renal),growth (SF-268 CNS),growth (SF-295 CNS),growth (SF-539 CNS),growth (UACC-257 melanoma),growth (M14 melanoma),growth (MDA-MB-231 breast)
Clc1ccc2c(c1)N(CCCN1CCCC1)c1ccccc1S2,59.1%,0.508% (active),7.63% (active),23.6%,30%,54.6%,15.3%,85.8%,-47% (active),–
COC(=O)C(Cc1ccccc1)NC(=O)NC(=O)NC(=O)CI (stereo not drawn),91.2%,-18.8% (active),-71% (active),63.9%,71.8%,103%,87.7%,103%,35.2%,–
COc1ccc2c(c1)C(C)Cc1c(ncnc1-n1c(C)nc3ccccc31)N2C (stereo not drawn),24.2%,11%,58.1%,14.2%,42.5%,6.04% (active),5.97% (active),68.3%,14.5%,–
CSc1ccc2c(c1)c(CCN)c(C)n2Cc1ccc(Cl)c(Cl)c1,-89.4% (active),-66.1% (active),-75.4% (active),-82.5% (active),-71.1% (active),-90.9% (active),-82.8% (active),-73.3% (active),-85% (active),–
N#CC1=C(N)Oc2c(sc3c(Br)cccc23)C1c1ccc(Br)cc1 (stereo not drawn),8.77% (active),8.24% (active),60%,-2.19% (active),33.9%,0.128% (active),-14.2% (active),41.4%,-0.594% (active),–
COc1ccc(C(=O)COC(=O)[C@H](C[Se][Se]C[C@H](NC(=O)c2ccc(Br)cc2F)C(=O)OCC(=O)c2ccc(OC)cc2)NC(=O)c2ccc(Br)cc2F)cc1,-70.6% (active),9.64% (active),-45.9% (active),-90.5% (active),-54.3% (active),-31.7% (active),-93.9% (active),-43.8% (active),-73.9% (active),-57.5% (active)
CCCCCCCNC(=O)CCCNc1ncnc2c1ncn2-c1cccc(C(C)O)c1 (stereo not drawn),94.4%,41.6%,84.8%,89.9%,83.8%,93.6%,94.1%,121%,89.3%,–
COc1cccc(/C=C2\C=C(c3ccccc3)N(Cc3ccccc3)C2=O)c1,93.9%,36.1%,98.2%,39.8%,56.2%,44.6%,53.3%,83.3%,5.88% (active),–
N#CC1=C(N)Oc2c(sc3c(Br)cccc23)C1c1ccc([N+](=O)[O-])cc1 (stereo not drawn),8.77% (active),7.66% (active),93.2%,17.6%,13.5%,-5.7% (active),-18% (active),87.1%,3.87% (active),–
COC(=O)[C@H](C)NC(=O)NC(=O)NC(=O)CI,84.5%,7.73% (active),-53.9% (active),59.1%,82.6%,91.9%,94.6%,104%,58.5%,–
CN1CCN(Cc2ccc(NC(=O)c3ccc(C(C)(C)C)c(C#Cc4cnc5cccnn45)c3)cc2C(F)(F)F)CC1,-76.7% (active),-53% (active),-53.7% (active),-78.7% (active),-74.7% (active),-59.9% (active),-76.3% (active),-37.7% (active),-69.2% (active),–
O=C(Oc1cccc2ccccc12)Oc1cccc2ccccc12,104%,103%,98%,115%,75.3%,109%,101%,127%,96.2%,94.2%
CN1C(=O)CNC(=O)[C@H](NC(=O)c2nc3ccccc3cc2O)CSSC[C@H]1C(=O)NCCCc1nc2ccccc2cc1O,42.3%,18.4%,110%,102%,49.5%,91.9%,82%,83.9%,14.3%,–
COC1=C(C)C(=O)c2c(c(CCCl)c3n2CCC3OC(C)=O)C1=O (stereo not drawn),-9.56% (active),12.7%,-64.3% (active),-54.3% (active),10.4%,-11.7% (active),-41.7% (active),-50.2% (active),-46.3% (active),–
Cc1ccc(/C=N\NC(=O)c2[nH]c3ccc(F)cc3c2-c2ccccc2)cc1,-2.21% (active),16.9%,15.6%,47.6%,38.9%,-6.59% (active),21.4%,59.7%,24.1%,36.5%

# Source: PubChem BioAssay (NCI)
